# Results: paper PMC7862700, “An all-to-all approach to the identification of sequence-specific readers for epigenetic DNA modifications on cytosine”
# Key:
# Assay in all cases: DAPPL (digital affinity profiling via proximity ligation, sequencing); 10 mM Tris-HCl pH 7.5, 50 mM NaCl, 1 mM DTT, 4% glycerol, room temperature, 30 min; GST-TFs on glutathione beads, 16-mer random dsDNA library, 0.1% formaldehyde crosslink after washing; high values mean tight binding
# FLI1 = target: T1, FLI1 (Homo sapiens, UniProt Q01543 1-452); conditions: protein: recombinant; tags: N-terminal GST; dsDNA, one strand shown
# T1 sequence: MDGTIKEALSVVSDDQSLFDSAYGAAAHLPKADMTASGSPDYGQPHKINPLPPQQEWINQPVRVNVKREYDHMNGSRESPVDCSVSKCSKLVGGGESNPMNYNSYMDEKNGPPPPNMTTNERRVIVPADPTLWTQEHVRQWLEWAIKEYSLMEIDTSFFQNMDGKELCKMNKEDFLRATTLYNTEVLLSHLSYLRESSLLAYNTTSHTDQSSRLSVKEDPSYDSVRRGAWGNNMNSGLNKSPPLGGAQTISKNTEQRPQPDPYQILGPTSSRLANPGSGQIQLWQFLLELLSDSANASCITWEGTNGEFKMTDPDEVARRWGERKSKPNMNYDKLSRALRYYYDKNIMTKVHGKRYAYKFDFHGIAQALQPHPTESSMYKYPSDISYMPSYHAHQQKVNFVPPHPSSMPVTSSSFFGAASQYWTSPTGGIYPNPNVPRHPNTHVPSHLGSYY
# Outline: (§1)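 A tag-only sample was pooled with DNA-barcoded human transcription factors that had been expressed in yeast as GST fusions and captured on glutathione beads. The pools were incubated for 30 min at room temperature with 200 nmole of a random double-stranded 16-mer DNA library in Tris/NaCl/DTT/glycerol buffer, then washed, crosslinked with 0.1% formaldehyde, proximity-ligated (BsaI/T4 ligase, 1 h, 37 °C), PCR-amplified and sequenced on an Illumina NextSeq500. Binding signal is each hexamer's read frequency for a factor divided by its frequency for the tag-only sample.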
# ELK1 = target: T2, ELK1 (Homo sapiens, UniProt P19419 1-428); conditions: protein: recombinant; tags: N-terminal GST; dsDNA, one strand shown
# T2 sequence: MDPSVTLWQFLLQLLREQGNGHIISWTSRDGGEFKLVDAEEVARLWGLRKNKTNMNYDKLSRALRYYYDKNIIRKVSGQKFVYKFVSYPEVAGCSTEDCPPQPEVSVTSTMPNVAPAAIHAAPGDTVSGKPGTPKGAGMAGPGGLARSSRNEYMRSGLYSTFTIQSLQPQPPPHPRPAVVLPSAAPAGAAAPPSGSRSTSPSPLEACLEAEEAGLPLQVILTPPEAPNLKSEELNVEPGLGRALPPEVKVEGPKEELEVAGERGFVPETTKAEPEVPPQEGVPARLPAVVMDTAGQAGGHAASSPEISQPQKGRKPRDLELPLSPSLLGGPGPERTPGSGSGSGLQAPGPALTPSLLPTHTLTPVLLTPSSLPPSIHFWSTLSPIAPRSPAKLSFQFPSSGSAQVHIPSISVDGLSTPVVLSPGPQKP
# Outline: as §1
# GABPA = target: T3, GABPA (Homo sapiens, UniProt Q06546 1-454); conditions: protein: recombinant; tags: N-terminal GST; dsDNA, one strand shown
# T3 sequence: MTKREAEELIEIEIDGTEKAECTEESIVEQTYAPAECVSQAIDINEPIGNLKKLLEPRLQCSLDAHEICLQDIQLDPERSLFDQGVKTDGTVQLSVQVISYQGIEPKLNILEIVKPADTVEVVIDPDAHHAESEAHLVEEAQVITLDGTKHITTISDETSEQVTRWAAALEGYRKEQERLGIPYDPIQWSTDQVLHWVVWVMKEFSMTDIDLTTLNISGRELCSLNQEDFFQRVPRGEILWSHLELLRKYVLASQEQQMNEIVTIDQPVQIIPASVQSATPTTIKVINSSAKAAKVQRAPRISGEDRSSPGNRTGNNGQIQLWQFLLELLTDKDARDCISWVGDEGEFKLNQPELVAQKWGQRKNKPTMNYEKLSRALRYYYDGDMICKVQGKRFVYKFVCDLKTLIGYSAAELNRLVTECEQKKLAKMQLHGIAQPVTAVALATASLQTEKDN
# Outline: as §1
# ERG = target: T4, ERG (Homo sapiens, UniProt P11308 1-479); conditions: protein: recombinant; tags: N-terminal GST; dsDNA, one strand shown
# T4 sequence: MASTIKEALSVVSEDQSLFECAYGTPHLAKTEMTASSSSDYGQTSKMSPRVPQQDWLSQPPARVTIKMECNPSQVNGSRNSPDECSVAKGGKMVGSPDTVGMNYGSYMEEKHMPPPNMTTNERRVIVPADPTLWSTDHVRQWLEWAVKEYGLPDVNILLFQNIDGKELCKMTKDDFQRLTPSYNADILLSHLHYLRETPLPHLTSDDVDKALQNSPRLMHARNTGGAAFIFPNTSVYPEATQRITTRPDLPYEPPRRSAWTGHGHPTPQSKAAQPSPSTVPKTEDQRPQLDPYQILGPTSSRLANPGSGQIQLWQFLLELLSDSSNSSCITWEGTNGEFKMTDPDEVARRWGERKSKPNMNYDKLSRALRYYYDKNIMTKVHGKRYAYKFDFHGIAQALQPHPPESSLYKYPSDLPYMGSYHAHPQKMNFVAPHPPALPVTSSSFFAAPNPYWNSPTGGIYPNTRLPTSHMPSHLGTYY
# Outline: as §1
# ELF1 = ELF1 (Homo sapiens, UniProt P32519 1-619); conditions: protein: recombinant; tags: N-terminal GST; dsDNA, one strand shown
# ELF1, sequence (P32519 whole entry): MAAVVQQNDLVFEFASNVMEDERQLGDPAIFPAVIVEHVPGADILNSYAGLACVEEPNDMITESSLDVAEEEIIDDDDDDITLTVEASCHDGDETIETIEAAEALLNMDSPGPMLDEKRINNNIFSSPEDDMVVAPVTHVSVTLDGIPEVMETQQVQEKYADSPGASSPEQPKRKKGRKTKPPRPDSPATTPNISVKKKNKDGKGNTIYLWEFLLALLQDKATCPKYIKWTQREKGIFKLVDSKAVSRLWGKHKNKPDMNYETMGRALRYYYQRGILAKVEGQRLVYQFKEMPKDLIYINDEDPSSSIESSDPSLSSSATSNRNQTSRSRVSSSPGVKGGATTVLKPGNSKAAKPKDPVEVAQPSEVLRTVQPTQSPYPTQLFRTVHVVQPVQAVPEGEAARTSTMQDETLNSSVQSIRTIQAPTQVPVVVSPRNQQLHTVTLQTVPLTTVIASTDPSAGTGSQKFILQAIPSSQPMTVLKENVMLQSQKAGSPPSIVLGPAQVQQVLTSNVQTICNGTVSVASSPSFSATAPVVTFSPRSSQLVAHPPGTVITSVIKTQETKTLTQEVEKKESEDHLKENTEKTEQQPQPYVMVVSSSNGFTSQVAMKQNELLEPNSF
# Outline: as §1
# EHF = target: T5, EHF (Homo sapiens, UniProt Q9NZC4 1-300); conditions: protein: recombinant; tags: N-terminal GST; dsDNA, one strand shown
# T5 sequence: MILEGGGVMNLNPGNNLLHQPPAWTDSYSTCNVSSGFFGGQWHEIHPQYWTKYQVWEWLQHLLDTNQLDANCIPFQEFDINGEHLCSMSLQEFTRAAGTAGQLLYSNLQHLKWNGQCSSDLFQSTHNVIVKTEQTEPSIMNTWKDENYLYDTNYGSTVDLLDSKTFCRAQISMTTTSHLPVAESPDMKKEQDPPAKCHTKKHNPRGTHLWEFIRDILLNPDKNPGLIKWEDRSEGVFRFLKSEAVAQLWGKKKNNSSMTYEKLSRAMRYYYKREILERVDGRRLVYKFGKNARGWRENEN
# Outline: as §1
# SPI1 = SPI1 (Homo sapiens, UniProt P17947 1-270); conditions: protein: recombinant; tags: N-terminal GST; dsDNA, one strand shown
# Outline: as §1
# SPIB = SPIB (Homo sapiens, UniProt Q01892 1-262); conditions: protein: recombinant; tags: N-terminal GST; dsDNA, one strand shown
# SPIB, sequence (Q01892 whole entry): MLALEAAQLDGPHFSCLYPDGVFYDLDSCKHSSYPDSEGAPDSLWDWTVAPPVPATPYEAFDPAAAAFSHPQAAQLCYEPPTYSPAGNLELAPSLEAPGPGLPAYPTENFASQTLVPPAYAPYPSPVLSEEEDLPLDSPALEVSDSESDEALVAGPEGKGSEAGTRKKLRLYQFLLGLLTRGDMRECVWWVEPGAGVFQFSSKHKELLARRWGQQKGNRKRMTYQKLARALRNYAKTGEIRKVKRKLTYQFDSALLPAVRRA
# Outline: as §1
# ELK3 = target: T6, ELK3 (Homo sapiens, UniProt P41970 1-407); conditions: protein: recombinant; tags: N-terminal GST; dsDNA, one strand shown
# T6 sequence: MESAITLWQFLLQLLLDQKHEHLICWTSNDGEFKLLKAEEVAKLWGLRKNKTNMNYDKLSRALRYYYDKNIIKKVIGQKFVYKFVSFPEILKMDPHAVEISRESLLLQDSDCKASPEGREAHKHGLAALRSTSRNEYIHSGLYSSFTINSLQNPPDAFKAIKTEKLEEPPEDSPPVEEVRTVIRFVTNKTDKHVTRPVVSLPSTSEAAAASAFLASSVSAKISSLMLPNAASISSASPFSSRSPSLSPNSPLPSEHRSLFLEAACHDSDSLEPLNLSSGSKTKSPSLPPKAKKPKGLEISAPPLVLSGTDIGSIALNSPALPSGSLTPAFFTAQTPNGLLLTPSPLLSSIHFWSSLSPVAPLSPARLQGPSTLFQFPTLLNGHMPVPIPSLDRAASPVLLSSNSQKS
# Outline: as §1
# FEV = target: T7, FEV (Homo sapiens, UniProt Q99581 1-238); conditions: protein: recombinant; tags: N-terminal GST; dsDNA, one strand shown
# T7 sequence: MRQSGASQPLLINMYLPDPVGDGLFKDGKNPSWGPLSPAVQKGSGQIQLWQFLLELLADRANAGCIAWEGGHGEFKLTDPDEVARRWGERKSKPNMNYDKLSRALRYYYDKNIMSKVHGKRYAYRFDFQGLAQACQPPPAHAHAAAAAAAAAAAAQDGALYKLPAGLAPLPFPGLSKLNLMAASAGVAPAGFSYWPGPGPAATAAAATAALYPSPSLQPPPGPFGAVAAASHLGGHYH
# Outline: as §1
# ETV5 = ETV5 (Homo sapiens, UniProt P41161 1-510); conditions: protein: recombinant; tags: N-terminal GST; dsDNA, one strand shown
# ETV5, sequence (P41161 whole entry): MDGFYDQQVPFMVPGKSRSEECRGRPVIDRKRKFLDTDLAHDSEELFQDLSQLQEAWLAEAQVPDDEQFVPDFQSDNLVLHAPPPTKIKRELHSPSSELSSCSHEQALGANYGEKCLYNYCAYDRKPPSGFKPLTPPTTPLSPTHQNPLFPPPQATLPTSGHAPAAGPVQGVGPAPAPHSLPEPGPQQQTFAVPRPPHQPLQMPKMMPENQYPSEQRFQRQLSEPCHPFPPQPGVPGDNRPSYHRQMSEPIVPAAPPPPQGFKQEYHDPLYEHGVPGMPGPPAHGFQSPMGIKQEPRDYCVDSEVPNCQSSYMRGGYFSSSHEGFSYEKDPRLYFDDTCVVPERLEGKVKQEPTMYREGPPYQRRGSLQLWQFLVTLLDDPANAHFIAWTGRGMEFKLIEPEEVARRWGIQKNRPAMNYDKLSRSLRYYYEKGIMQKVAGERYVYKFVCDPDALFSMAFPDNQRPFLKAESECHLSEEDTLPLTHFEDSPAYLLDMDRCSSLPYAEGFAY
# Outline: as §1
# HSF1 = HSF1 (Homo sapiens, UniProt Q00613 1-529); conditions: protein: recombinant; tags: N-terminal GST; chain copies: 3; dsDNA, one strand shown
# HSF1, sequence (Q00613 whole entry): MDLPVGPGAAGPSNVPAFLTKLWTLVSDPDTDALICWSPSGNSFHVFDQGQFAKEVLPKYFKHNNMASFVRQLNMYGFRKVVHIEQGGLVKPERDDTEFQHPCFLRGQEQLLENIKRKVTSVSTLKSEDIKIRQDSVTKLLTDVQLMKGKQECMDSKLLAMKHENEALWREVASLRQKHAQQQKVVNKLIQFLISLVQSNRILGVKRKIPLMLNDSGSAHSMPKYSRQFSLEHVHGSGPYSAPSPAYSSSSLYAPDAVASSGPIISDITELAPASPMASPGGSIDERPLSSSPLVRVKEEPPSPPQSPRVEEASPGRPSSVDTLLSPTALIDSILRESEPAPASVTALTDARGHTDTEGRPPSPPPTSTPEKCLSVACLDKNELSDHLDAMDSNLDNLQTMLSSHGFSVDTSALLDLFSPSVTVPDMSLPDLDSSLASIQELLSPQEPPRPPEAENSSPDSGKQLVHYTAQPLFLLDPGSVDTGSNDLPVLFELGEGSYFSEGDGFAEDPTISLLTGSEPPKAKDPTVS
# Outline: as §1
# SPIC = target: T8, SPIC (Homo sapiens, UniProt Q8N5J4 1-248); conditions: protein: recombinant; tags: N-terminal GST; dsDNA, one strand shown
# T8 sequence: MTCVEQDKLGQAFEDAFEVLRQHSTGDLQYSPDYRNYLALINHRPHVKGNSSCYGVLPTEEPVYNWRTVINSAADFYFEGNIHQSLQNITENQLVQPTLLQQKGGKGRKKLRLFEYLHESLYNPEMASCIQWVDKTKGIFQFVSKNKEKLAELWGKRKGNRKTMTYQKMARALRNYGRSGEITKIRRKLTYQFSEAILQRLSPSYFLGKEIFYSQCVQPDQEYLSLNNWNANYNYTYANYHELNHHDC
# Outline: as §1
# ELF4 = ELF4 (Homo sapiens, UniProt Q99607 1-663); conditions: protein: recombinant; tags: N-terminal GST; dsDNA, one strand shown
# ELF4, sequence (Q99607 whole entry): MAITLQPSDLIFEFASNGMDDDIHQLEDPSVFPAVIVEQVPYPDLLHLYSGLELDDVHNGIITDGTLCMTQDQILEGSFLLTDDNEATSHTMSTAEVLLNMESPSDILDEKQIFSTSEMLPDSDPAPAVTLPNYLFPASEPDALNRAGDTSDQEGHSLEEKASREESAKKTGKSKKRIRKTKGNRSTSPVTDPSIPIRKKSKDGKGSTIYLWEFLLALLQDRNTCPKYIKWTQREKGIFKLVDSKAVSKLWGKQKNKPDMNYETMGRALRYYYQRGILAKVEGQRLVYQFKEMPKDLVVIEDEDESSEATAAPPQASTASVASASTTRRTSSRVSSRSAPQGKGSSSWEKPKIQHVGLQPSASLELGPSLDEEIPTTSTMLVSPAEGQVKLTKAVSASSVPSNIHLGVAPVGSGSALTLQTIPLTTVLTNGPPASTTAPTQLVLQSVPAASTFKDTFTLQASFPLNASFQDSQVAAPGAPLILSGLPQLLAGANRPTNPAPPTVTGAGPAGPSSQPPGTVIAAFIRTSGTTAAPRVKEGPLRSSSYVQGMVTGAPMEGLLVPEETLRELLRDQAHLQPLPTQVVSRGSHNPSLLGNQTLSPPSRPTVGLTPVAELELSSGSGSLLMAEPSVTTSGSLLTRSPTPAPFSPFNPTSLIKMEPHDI
# Outline: as §1
# ELK4 = target: T9, ELK4 (Homo sapiens, UniProt P28324-2 1-405); conditions: protein: recombinant; tags: N-terminal GST; dsDNA, one strand shown
# T9 sequence: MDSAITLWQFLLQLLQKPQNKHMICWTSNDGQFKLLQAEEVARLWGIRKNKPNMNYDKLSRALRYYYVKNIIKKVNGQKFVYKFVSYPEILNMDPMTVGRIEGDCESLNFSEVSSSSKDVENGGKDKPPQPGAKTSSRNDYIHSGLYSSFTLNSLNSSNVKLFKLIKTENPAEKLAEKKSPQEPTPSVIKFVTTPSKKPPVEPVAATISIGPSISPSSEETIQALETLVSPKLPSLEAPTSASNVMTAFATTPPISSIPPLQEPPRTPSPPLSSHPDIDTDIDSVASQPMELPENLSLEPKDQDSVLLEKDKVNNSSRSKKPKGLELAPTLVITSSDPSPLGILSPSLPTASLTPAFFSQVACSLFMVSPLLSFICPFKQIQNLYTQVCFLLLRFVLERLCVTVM
# Outline: as §1
# ETV2 = target: T10, ETV2 (Homo sapiens, UniProt O00321 1-342); conditions: protein: recombinant; tags: N-terminal GST; dsDNA, one strand shown
# T10 sequence: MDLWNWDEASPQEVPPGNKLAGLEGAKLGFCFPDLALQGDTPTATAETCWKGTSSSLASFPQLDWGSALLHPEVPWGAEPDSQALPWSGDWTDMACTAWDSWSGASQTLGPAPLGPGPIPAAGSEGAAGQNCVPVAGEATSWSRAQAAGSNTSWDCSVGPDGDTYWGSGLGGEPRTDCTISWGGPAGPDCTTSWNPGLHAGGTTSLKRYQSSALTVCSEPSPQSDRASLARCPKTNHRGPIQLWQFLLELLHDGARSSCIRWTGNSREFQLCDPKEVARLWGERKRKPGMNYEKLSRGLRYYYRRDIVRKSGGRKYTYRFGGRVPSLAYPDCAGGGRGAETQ
# Outline: as §1
# ELF3 = target: T11, ELF3 (Homo sapiens, UniProt P78545 1-371); conditions: protein: recombinant; tags: N-terminal GST; dsDNA, one strand shown
# T11 sequence: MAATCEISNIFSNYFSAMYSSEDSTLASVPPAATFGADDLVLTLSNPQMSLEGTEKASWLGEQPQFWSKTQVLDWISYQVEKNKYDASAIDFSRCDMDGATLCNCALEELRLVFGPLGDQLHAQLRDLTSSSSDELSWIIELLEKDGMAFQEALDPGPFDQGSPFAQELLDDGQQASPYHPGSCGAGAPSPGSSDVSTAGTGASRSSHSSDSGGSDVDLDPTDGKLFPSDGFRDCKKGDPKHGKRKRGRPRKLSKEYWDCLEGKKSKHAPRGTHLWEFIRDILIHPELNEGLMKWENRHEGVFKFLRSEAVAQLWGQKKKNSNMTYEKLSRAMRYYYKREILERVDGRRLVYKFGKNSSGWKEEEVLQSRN
# Outline: as §1
# CRX = CRX (Homo sapiens, UniProt O43186 1-299); conditions: protein: recombinant; tags: N-terminal GST; dsDNA, one strand shown
# CRX, sequence (O43186 whole entry): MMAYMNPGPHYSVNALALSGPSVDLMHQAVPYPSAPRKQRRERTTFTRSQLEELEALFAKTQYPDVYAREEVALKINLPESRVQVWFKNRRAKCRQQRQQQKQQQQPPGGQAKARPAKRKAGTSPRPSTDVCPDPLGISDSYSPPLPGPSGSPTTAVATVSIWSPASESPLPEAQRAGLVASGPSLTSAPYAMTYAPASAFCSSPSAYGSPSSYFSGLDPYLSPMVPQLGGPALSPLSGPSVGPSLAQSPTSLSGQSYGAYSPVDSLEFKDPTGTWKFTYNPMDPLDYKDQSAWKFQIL
# Outline: as §1
# ETV1 = ETV1 (Homo sapiens, UniProt P50549 1-477); conditions: protein: recombinant; tags: N-terminal GST; dsDNA, one strand shown
# ETV1, sequence (P50549 whole entry): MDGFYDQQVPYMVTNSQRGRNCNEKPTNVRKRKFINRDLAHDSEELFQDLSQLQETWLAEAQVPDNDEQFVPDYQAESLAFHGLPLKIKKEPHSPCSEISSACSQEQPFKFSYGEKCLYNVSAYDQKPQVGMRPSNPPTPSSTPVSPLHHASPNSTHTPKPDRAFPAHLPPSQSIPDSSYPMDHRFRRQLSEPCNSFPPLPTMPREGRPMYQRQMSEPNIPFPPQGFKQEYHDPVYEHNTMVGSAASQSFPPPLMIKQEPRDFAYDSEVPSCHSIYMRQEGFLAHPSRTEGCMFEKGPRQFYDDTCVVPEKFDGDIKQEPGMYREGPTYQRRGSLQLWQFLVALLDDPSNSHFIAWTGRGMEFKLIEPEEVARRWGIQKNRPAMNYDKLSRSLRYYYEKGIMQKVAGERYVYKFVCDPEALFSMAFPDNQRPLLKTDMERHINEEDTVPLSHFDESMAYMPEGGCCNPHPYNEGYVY
# Outline: as §1
sequence,measurement,setting,value
TTGGTG,binding signal,FLI1,"1.35 fold enrichment (6-mer frequency, TF over GST control)"
same,binding signal,ELK1,"1.21 fold enrichment (6-mer frequency, TF over GST control)"
same,binding signal,GABPA,"1.42 fold enrichment (6-mer frequency, TF over GST control)"
same,binding signal,ERG,"1.23 fold enrichment (6-mer frequency, TF over GST control)"
same,binding signal,ELF1,"1.3 fold enrichment (6-mer frequency, TF over GST control)"
same,binding signal,EHF,"1.43 fold enrichment (6-mer frequency, TF over GST control)"
same,binding signal,SPI1,"1.22 fold enrichment (6-mer frequency, TF over GST control)"
same,binding signal,SPIB,"1.22 fold enrichment (6-mer frequency, TF over GST control)"
same,binding signal,ELK3,"1.55 fold enrichment (6-mer frequency, TF over GST control)"
same,binding signal,FEV,"1.22 fold enrichment (6-mer frequency, TF over GST control)"
same,binding signal,ETV5,"1.32 fold enrichment (6-mer frequency, TF over GST control)"
same,binding signal,HSF1,"1.18 fold enrichment (6-mer frequency, TF over GST control)"
same,binding signal,SPIC,"1.32 fold enrichment (6-mer frequency, TF over GST control)"
same,binding signal,ELF4,"1.3 fold enrichment (6-mer frequency, TF over GST control)"
same,binding signal,ELK4,"1.44 fold enrichment (6-mer frequency, TF over GST control)"
same,binding signal,ETV2,"1.52 fold enrichment (6-mer frequency, TF over GST control)"
same,binding signal,ELF3,"1.3 fold enrichment (6-mer frequency, TF over GST control)"
same,binding signal,CRX,"1.28 fold enrichment (6-mer frequency, TF over GST control)"
same,binding signal,ETV1,"1.41 fold enrichment (6-mer frequency, TF over GST control)"
